We go through eight molecules from PubChem BioAssay (EPA / NIEHS).

What is called AC50 is the concentration at which the activity in the assay is half-maximal.

Assay [1] can be described thus: ATG_GRE_CIS: Attagene CIS-FACTORIAL HepG2 Assay for human Glucocorticoid Response Elements (GRE) (AID 2282947). The following applies: HepG2 GRE cis-reporter, Attagene multiplex mRNA; actives raise or lower the signal. In outline:
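Cells (HepG2) bearing transfected cis-promoter reporter transcription units were treated with chemical for 24 hours. Reporter mRNA was measured via RT-PCR with capillary electrophoresis, and activity was fitted in both directions relative to DMSO.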

A short description of assay [2]: ATG_ISRE_CIS: Attagene CIS-FACTORIAL HepG2 Assay for human Interferon Regulatory Factor 1 (IRF1) binding to an Interferon-Stimulated Response Element (ISRE) (AID 2282948). The following applies: HepG2 ISRE cis-reporter (Attagene), mRNA transcription readout; actives raise or lower the signal. In a few lines:
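Multiplexed mRNA reporter readout in human liver HepG2 cells: cis-element-driven reporters transfected, compound added for 24 h, transcripts amplified, fluorescently labelled and sized by capillary electrophoresis; curve fitting bidirectional against DMSO.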

A short description of assay [3]: ATG_M_32_CIS: Attagene CIS-FACTORIAL HepG2 Assay for M32 Transcription Factor (Internal Marker) (AID 2282949).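 Also: background control marker of the multiplexed CIS panel rather than a real target.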 The following applies: HepG2 Attagene cis-factorial M32 reporter, mRNA; actives raise or lower the signal. In a few lines:
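HepG2 human liver cells transiently transfected with cis-promoter-driven multiple reporter transcription units, dosed 24 h. Reporter mRNA quantified by RT-PCR, FAM-labelled primer extension, HpaI digest and capillary electrophoresis; bidirectional fit versus DMSO baseline.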

A short description of assay [4]: ATG_M_06_CIS: Attagene CIS-FACTORIAL HepG2 Assay for M06 Transcription Factor (Internal Marker) (AID 2282950). The following applies: HepG2 Attagene CIS-FACTORIAL M06 internal marker reporter; actives raise or lower the signal. In a few lines: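 One of many multiplexed endpoints: HepG2 reporter mRNA after 24 h dosing, detected by RT-PCR and capillary electrophoresis fluorescence; gain or loss of signal analysed against DMSO.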

In assay [5] the target is Hypoxia-inducible factor 1-alpha (Homo sapiens) (UniProt Q16665). Briefly: ATG_HIF1a_CIS: Attagene CIS-FACTORIAL HepG2 Assay for human Hypoxia Inducible Factor 1 (HIF1A) (AID 2282951). Conditions: HepG2 Attagene cis-factorial HIF1a reporter transcription; actives raise or lower the signal. In a few lines:
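HepG2, transient cis-reporter library, 24 h dosing. RNA → RT (oligo dT) → PCR → 6-FAM primer extension → HpaI → CE. Bidirectional curve fit vs DMSO.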

Assay [6] concerns the target Hepatocyte nuclear factor 6 (Homo sapiens) (UniProt Q9UBC0). Briefly: ATG_HNF6_CIS: Attagene CIS-FACTORIAL HepG2 Assay for human Hepatocyte Nuclear Factor 6 (HNF6) (AID 2282952). The following applies: HepG2 Attagene cis-factorial HNF6 reporter transcription; actives raise or lower the signal. In outline: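 Endogenous factor activity read in transiently transfected HepG2 via promoter-regulated reporter transcripts. RNA harvested 24 h post-dosing, reverse-transcribed, PCR-amplified, FAM-labelled, HpaI-digested and resolved by capillary electrophoresis; fitted in both directions against DMSO.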

For assay [7], the target named is Heat shock factor protein 1 (Homo sapiens) (UniProt Q00613). Briefly: ATG_HSE_CIS: Attagene CIS-FACTORIAL HepG2 Assay for human Heat Shock Transcription Factor 1 (HSE) (AID 2282953). The following applies: HepG2 HSE cis-reporter, Attagene RNA transcription; actives raise or lower the signal. In a few lines:
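Using HepG2 with transfected cis-driven reporter constructs, compound effects on endogenous factor activity are scored as reporter mRNA change at 24 h. Detection: RT-PCR, HpaI digestion, capillary electrophoresis; bidirectional fitting to DMSO.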

Assay [8] in a line: ATG_MRE_CIS: Attagene CIS-FACTORIAL HepG2 Assay for human Metal Responsive Element (MRE) (AID 2282954). Conditions: HepG2 MRE cis-reporter transcription, Attagene multiplex; actives raise or lower the signal. In a few lines:
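Cells were transfected with cis-promoter reporter transcription units, then dosed for 24 h. RNA was reverse-transcribed, amplified, fluorescently labelled and resolved by capillary electrophoresis, and activity was fitted in both directions relative to DMSO.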

The nature of assay [9]: ATG_PBREM_CIS: Attagene CIS-FACTORIAL HepG2 Assay for human Phenobarbital-responsive Enhancer Module (PBREM) (AID 2282955). Conditions: HepG2 PBREM cis-reporter, Attagene multiplexed transcription; actives raise or lower the signal. In a few lines: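 HepG2, transient MRTU transfection, 24 h dosing; RNA → oligo(dT) RT → PCR → 6-FAM extension → HpaI → CE. Bidirectional fit vs DMSO.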

The target of assay [10] is Paired box protein Pax-6 (Homo sapiens) (UniProt P26367). Kind of assay: ATG_Pax6_CIS: Attagene CIS-FACTORIAL HepG2 Assay for human Paired Box 6 (PAX6) (AID 2282956). Conditions: HepG2 CIS-FACTORIAL PAX6 reporter transcription, RNA readout; actives raise or lower the signal. In outline:
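Fluorescent RT-PCR products separated by capillary electrophoresis report PAX6-linked promoter mRNA in HepG2 cells 24 h post-dose. Curves fitted bidirectionally, DMSO as negative control.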

Assay [11] in a line: ATG_PXRE_CIS: Attagene CIS-FACTORIAL HepG2 Assay for human Pregnane X Receptor Element (PXRE) (AID 2282957). Conditions: HepG2 Attagene CIS-FACTORIAL PXRE reporter, mRNA; actives raise or lower the signal. In a few lines: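 Reporter transcripts under endogenous PXR-responsive cis-regulation quantified from total RNA of transfected HepG2 cells 24 h post-dosing, via RT-PCR with fluorescent primer extension and capillary electrophoresis. Gain or loss of signal fitted against DMSO baseline.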

Assay [12] can be described thus: ATG_PPRE_CIS: Attagene CIS-FACTORIAL HepG2 Assay for human Peroxisome Proliferator-activated Response Element (PPRE) (AID 2282958). The following applies: HepG2 PPRE cis-element reporter, Attagene transcription factor profiling; actives raise or lower the signal. In a few lines: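 Transcript-level reporter induction in transfected HepG2 cells after 24 h chemical exposure, quantified by fluorescence from RT-PCR products separated by capillary electrophoresis.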

Assay [13] is described as follows: ATG_RORE_CIS: Attagene CIS-FACTORIAL HepG2 Assay for human RAR-related Orphan Receptor Element (RORE) (AID 2282959). The following applies: HepG2 Attagene cis-factorial RORE reporter, mRNA; actives raise or lower the signal. In a few lines:
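Multiplexed reporter assay measuring mRNA induction from a cis promoter element in transiently transfected HepG2 cells after 24 h treatment. Detection via RT-PCR and capillary electrophoresis fluorescence; DMSO serves as baseline.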

Assay [14] concerns the target Transcription factor Sp1 (Homo sapiens) (UniProt P08047). Briefly: ATG_Sp1_CIS: Attagene CIS-FACTORIAL HepG2 Assay for human Specificity Protein 1 (Sp1) (AID 2282961). The following applies: HepG2 Sp1 cis-reporter transcription, actives raise or lower the signal. In outline:
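Measures mRNA induction of an Sp1-linked reporter in HepG2 cells 24 h post-dosing. Multiplexed reporters read by RT-PCR and capillary electrophoresis; DMSO serves as negative control and baseline.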

The nature of assay [15]: ATG_SREBP_CIS: Attagene CIS-FACTORIAL HepG2 Assay for human Sterol Regulatory Element Binding (SREBP) (AID 2282962). The following applies: HepG2 Attagene cis-factorial SREBP reporter, mRNA; actives raise or lower the signal. In a few lines: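 Endogenous factor activity is measured in HepG2 through multiplexed reporter units under cis-element control. Following a 24 h incubation, reporter transcripts are reverse-transcribed, PCR-amplified and sized by capillary electrophoresis; activity is fitted in both directions relative to DMSO.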

Assay [16] deals with Signal transducer and activator of transcription 3 (Homo sapiens) (UniProt P40763). Briefly: ATG_STAT3_CIS: Attagene CIS-FACTORIAL HepG2 Assay for human Signal Transducer and Activator of Transcription 3 (STAT3) (AID 2282963). The following applies: HepG2, Attagene cis-factorial STAT3 reporter transcription; actives raise or lower the signal. In outline:
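HepG2, MRTU-transfected, 24 h dosing. RNA → RT → PCR → FAM label → HpaI → CE. Bidirectional fit vs DMSO.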

The nature of assay [17]: ATG_TA_CIS: Attagene CIS-FACTORIAL HepG2 Assay for human TA Basal Promoter (AID 2282964). The following applies: HepG2 Attagene CIS-factorial TA basal promoter reporter; actives raise or lower the signal. In outline: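 Transient MRTU transfection of HepG2 preceded 24 h compound exposure. Reporter mRNA levels were then read by RT-PCR with capillary electrophoresis, and this background-control endpoint was fitted bidirectionally to DMSO.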

A short description of assay [18]: ATG_TCF_b_cat_CIS: Attagene CIS-FACTORIAL HepG2 Assay for human T-Cell-Factor with beta-catenin (TCF/b-cat) (AID 2282965). The following applies: HepG2 TCF/beta-catenin cis-reporter transcription, actives raise or lower the signal. In outline: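 HepG2 cells transiently transfected with multiple cis-promoter-regulated reporter transcription units, so endogenous transcription factor activity is measured. Reporter mRNA read 24 hours after dosing by RT-PCR, fluorescent labelling and capillary electrophoresis; bidirectional fitting against DMSO.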

A short description of assay [19]: ATG_Sox_CIS: Attagene CIS-FACTORIAL HepG2 Assay for human SRY-box transcription factor (SOX) (AID 2282960). The following applies: HepG2 Attagene cis-factorial SOX reporter, mRNA; actives raise or lower the signal. In a few lines:
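Cells were transfected with reporter constructs under cis-regulatory promoters, then exposed to chemicals for 24 h. Reporter transcripts were quantified by fluorescence after RT-PCR and capillary electrophoresis; activity was fitted in both directions against DMSO.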

Activity calls are given as the source filed them. The calls were made as follows: active = hit-call score of the fitted dose curve at least 0.9, where 1 is the maximum; inactive = score below 0.9.

Sequence of Paired box protein Pax-6 (Homo sapiens) (P26367 whole entry, looked up): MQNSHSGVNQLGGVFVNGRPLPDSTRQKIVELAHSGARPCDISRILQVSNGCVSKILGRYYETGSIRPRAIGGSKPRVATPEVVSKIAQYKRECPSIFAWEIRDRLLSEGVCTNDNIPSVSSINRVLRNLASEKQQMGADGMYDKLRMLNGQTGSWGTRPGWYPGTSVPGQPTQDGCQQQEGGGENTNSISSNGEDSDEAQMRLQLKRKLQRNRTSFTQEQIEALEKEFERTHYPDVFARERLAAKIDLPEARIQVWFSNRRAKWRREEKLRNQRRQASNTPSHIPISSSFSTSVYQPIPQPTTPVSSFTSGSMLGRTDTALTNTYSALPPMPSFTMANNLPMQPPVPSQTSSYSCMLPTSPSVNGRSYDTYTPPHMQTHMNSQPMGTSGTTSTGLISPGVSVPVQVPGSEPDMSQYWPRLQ
Sequence of Heat shock factor protein 1 (Homo sapiens) (Q00613 whole entry, looked up): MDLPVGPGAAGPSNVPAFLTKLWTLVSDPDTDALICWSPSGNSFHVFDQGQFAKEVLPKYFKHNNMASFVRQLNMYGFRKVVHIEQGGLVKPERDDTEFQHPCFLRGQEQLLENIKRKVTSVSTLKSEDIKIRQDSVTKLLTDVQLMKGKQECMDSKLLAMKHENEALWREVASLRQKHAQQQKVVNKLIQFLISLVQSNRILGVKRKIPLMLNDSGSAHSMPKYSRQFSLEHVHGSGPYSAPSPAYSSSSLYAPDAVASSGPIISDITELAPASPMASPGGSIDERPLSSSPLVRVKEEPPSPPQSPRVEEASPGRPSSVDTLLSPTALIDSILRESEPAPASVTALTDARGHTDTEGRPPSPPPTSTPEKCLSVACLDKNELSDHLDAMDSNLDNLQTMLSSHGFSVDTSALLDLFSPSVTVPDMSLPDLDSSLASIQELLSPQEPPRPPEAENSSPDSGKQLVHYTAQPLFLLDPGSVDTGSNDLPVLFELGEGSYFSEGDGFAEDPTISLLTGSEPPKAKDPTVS
Sequence of Signal transducer and activator of transcription 3 (Homo sapiens) (P40763 whole entry, looked up): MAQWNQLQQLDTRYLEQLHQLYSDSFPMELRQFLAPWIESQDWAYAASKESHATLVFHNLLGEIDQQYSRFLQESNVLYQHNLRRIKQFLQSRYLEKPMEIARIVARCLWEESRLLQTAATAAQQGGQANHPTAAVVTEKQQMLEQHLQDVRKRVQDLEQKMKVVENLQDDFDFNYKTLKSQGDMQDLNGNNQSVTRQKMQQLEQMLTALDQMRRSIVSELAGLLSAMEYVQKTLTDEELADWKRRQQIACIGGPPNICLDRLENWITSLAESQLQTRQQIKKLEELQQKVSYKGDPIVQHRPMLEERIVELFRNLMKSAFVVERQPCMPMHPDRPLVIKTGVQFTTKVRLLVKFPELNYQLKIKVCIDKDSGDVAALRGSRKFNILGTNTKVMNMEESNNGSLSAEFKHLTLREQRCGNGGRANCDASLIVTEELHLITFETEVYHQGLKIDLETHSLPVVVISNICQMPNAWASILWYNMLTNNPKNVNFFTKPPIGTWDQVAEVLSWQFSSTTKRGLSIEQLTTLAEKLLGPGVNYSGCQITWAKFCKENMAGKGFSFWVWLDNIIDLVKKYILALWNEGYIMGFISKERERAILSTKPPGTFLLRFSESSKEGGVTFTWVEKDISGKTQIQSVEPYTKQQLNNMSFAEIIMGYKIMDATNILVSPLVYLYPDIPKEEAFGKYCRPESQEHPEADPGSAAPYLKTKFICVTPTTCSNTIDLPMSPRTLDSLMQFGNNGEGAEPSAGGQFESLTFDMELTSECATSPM
Sequence of Hypoxia-inducible factor 1-alpha (Homo sapiens) (Q16665 whole entry, looked up): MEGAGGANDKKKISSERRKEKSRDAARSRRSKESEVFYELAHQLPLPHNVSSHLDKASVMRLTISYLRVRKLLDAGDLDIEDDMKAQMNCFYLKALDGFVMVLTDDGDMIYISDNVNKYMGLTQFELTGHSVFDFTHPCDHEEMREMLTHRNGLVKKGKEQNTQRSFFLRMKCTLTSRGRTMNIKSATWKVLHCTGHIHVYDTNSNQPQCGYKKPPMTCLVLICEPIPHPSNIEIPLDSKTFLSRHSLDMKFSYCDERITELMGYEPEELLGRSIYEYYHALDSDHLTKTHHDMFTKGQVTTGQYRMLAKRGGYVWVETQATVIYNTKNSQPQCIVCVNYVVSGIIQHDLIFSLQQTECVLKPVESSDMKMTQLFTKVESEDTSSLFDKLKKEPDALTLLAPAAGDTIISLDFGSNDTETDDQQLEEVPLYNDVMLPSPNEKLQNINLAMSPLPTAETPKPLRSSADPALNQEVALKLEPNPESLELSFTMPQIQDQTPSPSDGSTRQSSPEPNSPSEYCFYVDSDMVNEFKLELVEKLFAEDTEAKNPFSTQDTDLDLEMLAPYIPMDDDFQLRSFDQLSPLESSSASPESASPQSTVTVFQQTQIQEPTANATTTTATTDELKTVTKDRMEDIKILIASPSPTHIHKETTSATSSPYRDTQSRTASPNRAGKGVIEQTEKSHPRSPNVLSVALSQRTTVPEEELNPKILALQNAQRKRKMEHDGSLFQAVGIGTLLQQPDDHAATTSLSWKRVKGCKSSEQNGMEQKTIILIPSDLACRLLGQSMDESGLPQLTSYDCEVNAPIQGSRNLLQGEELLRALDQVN
Sequence of Transcription factor Sp1 (Homo sapiens) (P08047 whole entry, looked up): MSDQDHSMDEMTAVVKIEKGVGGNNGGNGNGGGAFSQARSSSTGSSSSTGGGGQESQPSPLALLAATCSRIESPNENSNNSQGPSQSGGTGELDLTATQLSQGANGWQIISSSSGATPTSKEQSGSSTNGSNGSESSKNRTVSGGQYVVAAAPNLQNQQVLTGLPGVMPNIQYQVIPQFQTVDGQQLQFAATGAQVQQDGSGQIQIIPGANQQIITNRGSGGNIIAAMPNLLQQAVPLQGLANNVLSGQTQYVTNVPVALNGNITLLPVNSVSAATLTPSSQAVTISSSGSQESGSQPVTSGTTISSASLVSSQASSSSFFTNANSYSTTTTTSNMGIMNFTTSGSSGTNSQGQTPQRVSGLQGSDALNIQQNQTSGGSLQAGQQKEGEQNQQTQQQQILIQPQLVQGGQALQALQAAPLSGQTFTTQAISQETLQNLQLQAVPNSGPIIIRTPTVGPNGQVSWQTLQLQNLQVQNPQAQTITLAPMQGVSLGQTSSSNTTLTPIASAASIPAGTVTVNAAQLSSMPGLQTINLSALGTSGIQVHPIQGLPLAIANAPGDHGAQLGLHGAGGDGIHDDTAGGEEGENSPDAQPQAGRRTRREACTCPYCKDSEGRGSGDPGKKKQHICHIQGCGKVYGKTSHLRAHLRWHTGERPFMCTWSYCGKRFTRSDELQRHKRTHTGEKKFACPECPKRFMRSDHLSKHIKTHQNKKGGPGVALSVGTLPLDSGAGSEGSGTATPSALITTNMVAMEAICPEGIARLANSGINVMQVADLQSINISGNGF
Sequence of Hepatocyte nuclear factor 6 (Homo sapiens) (Q9UBC0 whole entry, looked up): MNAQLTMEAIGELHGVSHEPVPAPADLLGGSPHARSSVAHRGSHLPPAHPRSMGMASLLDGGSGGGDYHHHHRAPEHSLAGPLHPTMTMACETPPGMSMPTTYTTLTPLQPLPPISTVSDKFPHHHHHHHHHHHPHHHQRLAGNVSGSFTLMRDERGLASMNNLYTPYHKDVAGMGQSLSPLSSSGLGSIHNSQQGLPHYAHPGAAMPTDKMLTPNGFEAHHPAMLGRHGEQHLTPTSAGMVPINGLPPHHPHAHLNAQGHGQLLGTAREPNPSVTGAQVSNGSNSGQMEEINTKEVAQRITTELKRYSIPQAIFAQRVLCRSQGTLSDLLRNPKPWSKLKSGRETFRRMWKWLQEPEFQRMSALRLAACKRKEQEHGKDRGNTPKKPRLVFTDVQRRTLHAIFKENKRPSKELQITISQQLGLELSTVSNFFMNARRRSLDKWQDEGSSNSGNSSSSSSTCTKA

Consider `CNCc1ccc(NC(=O)c2c[nH]c3c2C(=O)CCC3)cc1`, for which the outcome in assay [1], in assay [3], in [4], in assay [5], in [6] and in assay [7] was inactive. The molecule was called inactive in assay [8], in assay [9], in [10], in [11], in [12] and in assay [13]. Moreover, the outcome in [14], in assay [15], in [16] and in assay [17] was inactive. Moreover, the AC50 was 71.1 µM (active) in assay [2] and 24.1 µM (active) in [18].

In the case of `Clc1nc(Cl)c(Cl)c(Cl)c1Cl`, the outcome in [1], in assay [2], in [3], in assay [4], in assay [5] and in [6] was inactive. Also, the result in assay [7], in assay [8], in [9], in assay [10], in assay [11] and in assay [12] was inactive. The call in [13], in [14], in [15], in assay [16], in [17] and in assay [18] was inactive.

In the case of `Cc1ccc(N)cc1O`, the outcome in assay [1], in assay [2], in [3], in assay [4], in assay [5] and in assay [6] was inactive. Also, the result in assay [7], in assay [8], in assay [9], in assay [10], in [11] and in [12] was inactive. Moreover, the molecule was called inactive in assay [13], in [14], in assay [15], in [16], in assay [17] and in assay [18].

For the molecule `CCCCCCCCO`, the molecule was called inactive in [1], in [2], in [3], in assay [4], in [5] and in [6]. Also, the outcome in assay [8], in [9], in [10], in [11], in [12] and in [13] was inactive. Further, the result in assay [19], in [14], in assay [15], in assay [16] and in [17] was inactive. Also, the AC50 in assay [18] is 20.5 µM (active).

`CC(C)CC(C)(O)C#CC(C)(O)CC(C)C` (stereo unspecified): the molecule was classed as inactive in assay [1], in [2], in assay [3], in assay [4], in assay [5] and in assay [6]. The call in [7], in assay [8], in assay [9], in [10], in [13] and in [14] was inactive. The molecule was classed as inactive in assay [15], in assay [16], in assay [17] and in [18]. Moreover, in assay [11], the AC50 is 12.7 µM (active).

Regarding `O=C(NS(=O)(=O)/C=C/c1ccccc1)c1ccc(F)cc1Cl`, the call in [2], in assay [3], in assay [4], in assay [5], in assay [6] and in assay [7] was inactive. For the same molecule, the call in [8], in assay [9], in [10], in assay [12], in assay [13] and in assay [14] was inactive. The molecule was classed as inactive in [15], in [16], in assay [17] and in assay [18]. Also, the AC50 in [11] was 34.9 µM (active).

Regarding `CC[C@H]1OC(=O)[C@H](C)[C@@H](O[C@H]2C[C@@](C)(OC)[C@@H](O)[C@H](C)O2)[C@H](C)[C@@H](O[C@@H]2O[C@H](C)C[C@H](N(C)C)[C@H]2O)[C@](C)(O)C[C@@H](C)C(=O)[C@H](C)[C@@H](O)[C@]1(C)O`, the molecule was classed as inactive in assay [2], in [3], in [4], in assay [6], in assay [8] and in [9]. Moreover, the molecule was classed as inactive in [10], in [11], in [13], in [14], in [15] and in [16]. Further, the molecule was called inactive in assay [17] and in [18].

With `NC(=O)NO`, the molecule was classed as inactive in [1], in assay [2], in [3], in assay [4], in assay [6] and in [8]. In addition, the outcome in [9], in [10], in [11], in assay [13], in [19] and in assay [14] was inactive. For the same molecule, the molecule was classed as inactive in assay [15], in assay [16], in [17] and in assay [18].
